Data on eight compounds can be found in PMC5540273 (PLoS ONE, 2017).

For one test, the system named is T1, MEK5.
T1 construct: gene MAP2K5
The conditions noted are these: concentration: 1 μM,replicates: in singlicate; n = 1.

Another test relates to T2, MEK6.
T2 construct: gene MAP2K6
The following applies: concentration: 1 μM,replicates: in singlicate; n = 1.

The subject of a further test is MELK. The following applies: concentration: 1 μM,replicates: in singlicate; n = 1.
The subject of another test is MERTK. The conditions noted are these: concentration: 1 μM,replicates: in singlicate; n = 1.
Another test has as its system MET. The following applies: n = 1.
A further test deals with T3, MINK.
T3 construct: gene MINK1
The following applies: concentration: 1 μM,replicates: in singlicate; n = 1.

In the next test the test system is MKK7. The following applies: concentration: 1 μM,replicates: in singlicate; n = 1.
For the next test, the system named is MKNK1. The conditions noted are these: concentration: 1 μM,replicates: in singlicate; n = 1.
In a further test the test system is MKNK2. The conditions noted are these: concentration: 1 μM,replicates: in singlicate; n = 1.
In the next test the test system is T4, MLCK.
T4 construct: gene MYLK3
The conditions noted are these: concentration: 1 μM,replicates: in singlicate; n = 1.

[1] abbreviates: concentration: 1 μM,replicates: in singlicate.

Like-named read-outs stand apart in the source and are kept apart here.
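Also: KINOMEscan kinase panel screen.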

On to `CC(C)S(=O)(=O)N1CCN(Cc2ccc3c(c2)nc(NC(=O)c2ccsc2)n3C[C@H](O)c2ccccc2)CC1` [GW635815], for which the “%Inh” value in the test on MEK5 worked out at 91.9%; with MEK6, 0%; with MELK, 28%; with MERTK, 83%; in the test with MET (setting [1]) it was 20%; with MINK, 60%. In addition, the “%Inh” value in the test with MKK7 was 0%; in the test on MKNK1 it was 7%; in the test on MKNK2, 0%; in the test on MLCK it was 0%.

With `O=C(NOCC1CC1)c1cc(Br)c(F)c(F)c1Nc1ccc(I)cc1Cl`, the “%Inh” value in the test with MEK5 worked out at 20%; in the test on MEK6, 0%; in the test with MELK, 0%; in the test with MERTK, 0%; in the test with MET (setting [1]), 0%; with MINK it was 9%. Moreover, the “%Inh” value in the test with MKK7 is 0%; with MKNK1, 10%; in the test with MKNK2, 5%; in the test with MLCK, 0%.

Turning to `O=C(Nc1ccc(Oc2ccc3nc(NC(=O)C4CC4)cn3n2)c(F)c1)c1cccn(-c2ccccc2)c1=O`, the “%Inh” value in the test on MEK5 was 97%; with MEK6 it was 0%; with MELK it was 18%; in the test on MERTK, 96%; in the test on MINK, 0%; with MKK7 it was 0%. Further, the “%Inh” value amounted to 20% with MKNK1, 92.5% with MKNK2 and 0% in the test on MLCK.

Regarding `Cl.c1ccc(Oc2ccc(Nc3ccnc4cc(-c5ccc(CN6CCNCC6)o5)ccc34)cc2)nc1` [GW567142], the “%Inh” value with MEK5 is listed as 99.9%; in the test on MEK6, 16%; with MELK, 0%; with MERTK, 0%; in the test on MET (setting [1]) it was 0%; with MINK it was 27%. The “%Inh” value with MKK7 was 11%; with MKNK1 it was 0%; with MKNK2, 42%; in the test on MLCK it was 4%.

Turning to `O=C1NCCc2[nH]c(-c3ccncc3)cc21`, the “%Inh” value stood at 35% in the test on MEK5; 25% in the test on MEK6; 21% in the test with MELK; 0% in the test with MERTK; 33% in the test with MET (1 µM); 55% with MINK. The “%Inh” value in the test on MKK7 is 0%; with MKNK1, 13%; in the test with MKNK2, 23%; in the test on MLCK, 58%.

On to `CCn1c(-c2nonc2N)nc2cncc(CNC3CCNCC3)c21.Cl` [SB-747651], for which the “%Inh” value in the test with MEK5 stood at 32%; in the test on MEK6 it was 0%; in the test on MELK, 37%; in the test on MERTK, 0%; in the test on MET (setting [1]), 2%; with MINK, 0%. The “%Inh” value stood at 0% in the test with MKK7, 0% with MKNK1, 17% in the test with MKNK2 and 0% in the test with MLCK.

For the compound `CCOC(=O)N1CCC(n2cnc(-c3ccc(F)cc3)c2-c2ccnc(N)n2)CC1` [SB-219952], the “%Inh” value in the test with MEK5 amounted to 29%; with MEK6, 1%; with MELK, 0%; in the test on MERTK, 21%; in the test with MET (setting [1]), 16%; in the test with MINK it was 54%. For the same compound, the “%Inh” value in the test on MKK7 worked out at 11%; in the test on MKNK1, 19%; with MKNK2, 49%; in the test on MLCK, 0%.

Take `COc1cccc(CNC(=O)NC2CCN(c3ccnc(Nc4cc(OC)c(OC)c(OC)c4)n3)C2)c1` (stereo not shown) [GSK1379765]: the “%Inh” value with MEK5 amounted to 99.9%; in the test on MEK6, 0%; with MELK it was 15%; in the test with MERTK, 17%; in the test with MET (setting [1]), 26%; in the test on MINK it was 12%. The “%Inh” value is 0% in the test with MKK7, 21% in the test on MKNK1, 39% in the test on MKNK2 and 6% in the test with MLCK.
